In PubChem BioAssay (NCATS):
Where “and” joins values, the source holds several entries; their conditions need not be identical. Identical values can stand only once. Results filed as inconclusive are left out. More than one record can exist for a structure, and the calls need not agree. Calls of active or inactive are those of the source. Unless noted, calls follow the shape of the dose curve; as a rule, active = well fitted curve in the direction sought with a large enough effect; inconclusive = small, poorly fitted or top-dose-only effect, or another doubt; inactive = no such curve, though single readings can be large; an effect the other way counts as inactive or inconclusive.

Tests used:
[1] = molecular target: Galactokinase (Homo sapiens) (UniProt P51570); test: qHTS Validation Assay for Inhibitors of Human Galactokinase (GALK) (AID 493189)
Galactokinase (Homo sapiens), sequence (P51570 whole entry, looked up): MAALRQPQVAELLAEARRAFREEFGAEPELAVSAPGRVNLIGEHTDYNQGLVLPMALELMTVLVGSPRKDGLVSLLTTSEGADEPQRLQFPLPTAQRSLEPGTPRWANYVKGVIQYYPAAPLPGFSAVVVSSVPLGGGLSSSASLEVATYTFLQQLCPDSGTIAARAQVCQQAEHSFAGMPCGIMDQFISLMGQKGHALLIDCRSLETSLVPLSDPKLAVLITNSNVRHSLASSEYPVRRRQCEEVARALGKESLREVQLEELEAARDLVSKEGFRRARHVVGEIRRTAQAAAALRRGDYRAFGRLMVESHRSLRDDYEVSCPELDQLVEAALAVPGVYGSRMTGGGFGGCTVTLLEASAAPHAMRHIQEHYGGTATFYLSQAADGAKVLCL
How it was run: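 Inhibition was measured as remaining ATP, detected by luciferase luminescence after a 1 h room-temperature reaction. Final conditions: 5 nM GALK, 100 uM galactose, 35 uM ATP, pH 8.0 HEPES buffer.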

[2] = Validation screen for small molecules that induce DNA re-replication in SW480 colon adenocarcinoma cells (AID 504364)
How it was run: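 Read-out: total Hoechst intensity of nuclei by fluorescence scanning imager; hits raise the fraction of nuclei with elevated DNA content. Cells received compound for 48 hr at 37 C before a 40 min stain.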

[3] = molecular target: Peptidyl-prolyl cis-trans isomerase NIMA-interacting 1 (Homo sapiens) (UniProt Q13526); test: qHTS Validation Assay to Find Inhibitors of Pin1 (AID 504536; active = well fitted inhibition curve with a large enough effect in the polarisation, with a control signal flat, not every such curve was filed as active; the % refers to the polarisation)
Peptidyl-prolyl cis-trans isomerase NIMA-interacting 1 (Homo sapiens), sequence (Q13526 whole entry, looked up): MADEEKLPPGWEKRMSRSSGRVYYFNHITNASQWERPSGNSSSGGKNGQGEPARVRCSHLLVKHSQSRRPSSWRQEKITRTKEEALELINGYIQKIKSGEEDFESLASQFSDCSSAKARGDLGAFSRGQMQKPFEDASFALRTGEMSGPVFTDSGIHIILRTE
How it was run: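 Fluorescence polarization competition: compounds (titration) displace HiFluor-488-labeled Pin1-1b peptide from Pin1 (0.3 uM final) in pH 7.5 HEPES buffer with DTT, 10 min at room temperature; %Activity normalized to no-enzyme wells, curves fitted.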

[4] = molecular target: Phosphoglycerate kinase, glycosomal (Trypanosoma brucei brucei) (UniProt P07378); test: qHTS Validation Assay to Find Inhibitors of Phosphoglycerate Kinase (AID 504547)
Phosphoglycerate kinase, glycosomal (Trypanosoma brucei brucei), sequence (P07378 whole entry, looked up): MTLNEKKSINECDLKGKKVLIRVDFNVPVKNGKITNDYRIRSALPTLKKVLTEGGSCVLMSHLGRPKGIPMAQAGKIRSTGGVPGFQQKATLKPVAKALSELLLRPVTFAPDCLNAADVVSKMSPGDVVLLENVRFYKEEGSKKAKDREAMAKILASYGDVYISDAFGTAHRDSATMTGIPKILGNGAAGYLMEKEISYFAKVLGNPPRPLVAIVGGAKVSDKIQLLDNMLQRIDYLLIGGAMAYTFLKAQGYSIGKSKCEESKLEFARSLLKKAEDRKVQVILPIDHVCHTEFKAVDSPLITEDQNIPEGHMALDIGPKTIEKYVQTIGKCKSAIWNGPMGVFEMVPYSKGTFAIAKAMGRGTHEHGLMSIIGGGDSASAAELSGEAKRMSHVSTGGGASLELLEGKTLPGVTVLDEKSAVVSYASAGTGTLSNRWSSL
How it was run: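 Luminescence end-point (Kinase-Glo Plus, 10 min) after a 60 min room-temperature coupled reaction. GAPDH at 100nM final supplies 1,3-BPG to PGK. Buffer: 100mM TEA pH 7.6, 5mM MgCl2, 0.01% Tween-20. Wells lacking PGK served as controls.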

[5] = molecular target: phosphoglycerate mutase (Leishmania major) (UniProt Q4Q090); test: qHTS Validation Assay to Find Inhibitors of Phosphoglycerate Mutase (AID 504548);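 also: end-point luminescence from Kinase-GloPlus after the PGAM reaction; series mostly up to about 58 µM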
phosphoglycerate mutase (Leishmania major), sequence (Q4Q090 1-553): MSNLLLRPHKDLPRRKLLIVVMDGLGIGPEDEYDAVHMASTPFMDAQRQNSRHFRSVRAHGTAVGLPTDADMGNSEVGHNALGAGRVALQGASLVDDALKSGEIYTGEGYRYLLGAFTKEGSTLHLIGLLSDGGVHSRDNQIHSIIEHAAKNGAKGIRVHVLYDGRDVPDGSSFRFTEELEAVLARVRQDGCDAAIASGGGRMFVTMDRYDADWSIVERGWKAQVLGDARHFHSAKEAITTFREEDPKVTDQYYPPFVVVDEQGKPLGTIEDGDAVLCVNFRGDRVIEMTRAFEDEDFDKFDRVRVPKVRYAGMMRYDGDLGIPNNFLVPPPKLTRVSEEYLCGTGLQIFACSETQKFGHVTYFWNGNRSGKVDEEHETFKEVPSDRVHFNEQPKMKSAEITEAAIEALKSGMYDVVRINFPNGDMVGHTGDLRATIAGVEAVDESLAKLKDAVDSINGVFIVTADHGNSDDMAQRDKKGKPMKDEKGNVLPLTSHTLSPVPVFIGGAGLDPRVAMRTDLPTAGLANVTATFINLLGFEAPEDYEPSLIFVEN
How it was run: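 L. major PGAM (1.25nM final) was added to substrate buffer and pinned compound, incubated 45 minutes at room temperature, then Kinase-GloPlus added; luminescence read after 10 minutes. Buffer: 100 mM TEA pH 7.6, 5 mM MgCl2, 0.01% Tween-20.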

[6] = molecular target: Ubiquitin carboxyl-terminal hydrolase 1 (Homo sapiens) (UniProt O94782); test: Inhibitors of USP1/UAF1: Pilot qHTS (AID 504865); also: nearly all actives have a fitted effect of over 35% in size; also: potency is read from the fitted curve at half-maximal effect
Ubiquitin carboxyl-terminal hydrolase 1 (Homo sapiens), sequence (O94782 whole entry, looked up): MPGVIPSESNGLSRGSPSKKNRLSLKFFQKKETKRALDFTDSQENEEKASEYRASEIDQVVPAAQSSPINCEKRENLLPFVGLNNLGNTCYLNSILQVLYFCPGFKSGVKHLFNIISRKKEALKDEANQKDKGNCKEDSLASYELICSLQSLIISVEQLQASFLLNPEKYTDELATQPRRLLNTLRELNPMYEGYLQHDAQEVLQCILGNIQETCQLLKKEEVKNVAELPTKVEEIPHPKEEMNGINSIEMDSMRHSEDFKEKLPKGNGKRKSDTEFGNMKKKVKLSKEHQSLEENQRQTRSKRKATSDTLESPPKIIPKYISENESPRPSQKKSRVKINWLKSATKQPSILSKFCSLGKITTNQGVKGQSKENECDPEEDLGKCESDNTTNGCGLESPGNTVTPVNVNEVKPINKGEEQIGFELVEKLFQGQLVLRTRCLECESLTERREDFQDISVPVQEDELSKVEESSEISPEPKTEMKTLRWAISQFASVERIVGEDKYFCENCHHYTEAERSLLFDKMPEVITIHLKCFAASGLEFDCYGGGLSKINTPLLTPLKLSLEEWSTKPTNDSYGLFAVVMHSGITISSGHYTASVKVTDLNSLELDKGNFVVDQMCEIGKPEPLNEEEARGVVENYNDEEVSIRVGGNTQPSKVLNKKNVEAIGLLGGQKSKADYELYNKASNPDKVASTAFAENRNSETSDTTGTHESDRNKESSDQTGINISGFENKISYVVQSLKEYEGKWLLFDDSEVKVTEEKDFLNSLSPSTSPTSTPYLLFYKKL
How it was run: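 Deubiquitinase activity followed as kinetic rhodamine fluorescence release from 150 nM Ub-Rho. 1 nM USP1/UAF1 with compound, after 15 min room-temperature preincubation, in HEPES pH 7.8 buffer containing TCEP, EDTA, BSA and Tween-20.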

[7] = qHTS for Inhibitors of ATXN expression: Validation of Cytotoxic Assay (AID 588349); also: potency is read from the fitted curve at half-maximal effect
How it was run: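 Cytotoxicity counter-screen: HEK293 cells exposed to compound titrations, 72 hr, 37 degrees C. Read-out is intracellular ATP (CellTiter Glo luminescence) as a viability measure.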

[8] = qHTS for Inhibitors of ATXN expression: Validation (AID 588378); also: nearly all actives have a fitted effect of over 75% in size; also: potency is read from the fitted curve at half-maximal effect
How it was run: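 Luciferase luminescence (Bright-Glo) from an ATXN2-FFLuc HEK293 line after 24 h compound exposure at 37 °C, preceded by a CellTiter-Fluor fluorescence viability read. Serial dilutions of a reference ATXN2 inhibitor and a luciferase inhibitor served as controls.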

[9] = molecular target: DNA dC->dU-editing enzyme APOBEC-3G (Homo sapiens) (UniProt Q9HC16); test: qHTS for inhibitors of Vif-A3G interactions: Validation (AID 588379)
DNA dC->dU-editing enzyme APOBEC-3G (Homo sapiens), sequence (Q9HC16 whole entry, looked up): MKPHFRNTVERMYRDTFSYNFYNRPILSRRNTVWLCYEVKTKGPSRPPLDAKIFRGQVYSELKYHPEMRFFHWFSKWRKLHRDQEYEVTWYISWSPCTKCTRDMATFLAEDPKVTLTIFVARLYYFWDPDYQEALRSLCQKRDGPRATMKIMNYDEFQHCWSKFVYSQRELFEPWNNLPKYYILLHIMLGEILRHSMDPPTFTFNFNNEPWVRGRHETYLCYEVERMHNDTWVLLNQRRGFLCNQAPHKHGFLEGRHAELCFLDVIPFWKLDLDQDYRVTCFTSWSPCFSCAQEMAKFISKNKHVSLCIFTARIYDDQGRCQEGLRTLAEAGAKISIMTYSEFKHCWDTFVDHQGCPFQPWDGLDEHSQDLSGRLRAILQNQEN
How it was run: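 Yellow fluorescence (Ex 488, Em 500-530) of Vif-coexpressing HeLa A3G-eYFP cells, scanned by Acumen cytometer, reports blocked A3G degradation. Cells plated at 700/well overnight at 37 deg C before compound addition, then a further overnight compound incubation at 37 deg C.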

[10] = molecular target: Estrogen receptor (Homo sapiens) (UniProt P03372); test: qHTS assay for small molecule antagonists of estrogen receptor alpha signaling (AID 588513; active = well fitted curve in the direction sought with a large enough effect in the signal ratio, with a control signal flat, not every such curve was filed as active; the % refers to the signal ratio)
Estrogen receptor (Homo sapiens), sequence (P03372 whole entry, looked up): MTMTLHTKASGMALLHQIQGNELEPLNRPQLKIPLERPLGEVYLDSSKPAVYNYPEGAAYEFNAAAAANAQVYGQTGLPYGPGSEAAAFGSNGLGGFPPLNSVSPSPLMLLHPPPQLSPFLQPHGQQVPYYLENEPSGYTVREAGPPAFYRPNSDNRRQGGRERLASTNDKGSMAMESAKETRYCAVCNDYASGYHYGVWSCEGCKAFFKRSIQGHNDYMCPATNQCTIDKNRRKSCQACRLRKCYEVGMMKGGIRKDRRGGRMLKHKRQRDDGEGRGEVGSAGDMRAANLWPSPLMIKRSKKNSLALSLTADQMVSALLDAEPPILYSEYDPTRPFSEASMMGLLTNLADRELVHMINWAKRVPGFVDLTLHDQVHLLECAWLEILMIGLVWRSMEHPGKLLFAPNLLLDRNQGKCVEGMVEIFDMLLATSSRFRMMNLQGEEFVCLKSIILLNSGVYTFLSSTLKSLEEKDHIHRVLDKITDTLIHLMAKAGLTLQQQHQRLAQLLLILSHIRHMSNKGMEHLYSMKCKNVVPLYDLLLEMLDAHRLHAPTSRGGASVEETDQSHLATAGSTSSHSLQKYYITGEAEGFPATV
How it was run: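 Antagonist mode: inhibition of 0.5 nM 17-beta-estradiol-driven beta-lactamase reporter in HEK 293 ER-alpha-UAS-bla cells, 18 h at 37C, CCF4 readout after 2 h at RT. Normalised to estradiol and DMSO; titration fitted to Hill.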

Measured: Potency

NC1CCN(c2cccc(Cl)n2)CC1
not listed: [10]
inactive: all other assays above

CCN(CC)CCNC(=O)c1cc(Cl)c(N)cc1OC
not listed: [9] | [10]
inactive: all other assays above

C#CCN(C)Cc1ccccc1
not listed: [9] | [10]
inactive: all other assays above

CN(C)CCOC(C)(c1ccccc1)c1ccccn1 (stereo not given)
not listed: [9] | [10]
inactive: all other assays above

CC1=C(CC(=O)O)c2cc(F)ccc2/C1=C\c1ccc(S(C)=O)cc1 (stereo not given)
not listed: [10]
inactive: all other assays above

NC(N)=NCCC[C@H](N)C(=O)O
not listed: [10]
inactive: all other assays above

CC(CN1c2ccccc2Sc2ccccc21)N(C)C (stereo not given)
active: [8] 17.8 µM
not listed: [7] | [9] | [10]
inactive: all other assays above

CN1CCN(C2Cc3ccccc3Sc3ccc(Cl)cc32)CC1 (stereo not given)
active: [7] 17.8 µM | [8] 12.6 µM
inactive: [1] | [2] | [3] | [4] | [5]

C[C@](N)(Cc1ccc(O)cc1)C(=O)O
not listed: [9] | [10]
inactive: all other assays above

Nc1cc(=O)[nH]c(N)n1
not listed: [10]
inactive: all other assays above

CNC(=O)Oc1ccc2c(c1)[C@]1(C)CCN(C)[C@@H]1N2C
not listed: [6] | [9]
inactive: all other assays above

CC(C(O)c1ccc(O)cc1)N1CCC(Cc2ccccc2)CC1 (stereo not given)
inactive: [1] | [2] | [3] | [4] | [5] | [6]

OCc1cc(C(O)CNCCCCCCOCCCCc2ccccc2)ccc1O (stereo not given)
inactive: [1] | [2] | [3] | [4] | [5] | [6]

CCCCCCCCCCCCCCCC(=O)NCCO
not listed: [10]
inactive: all other assays above

CNCCC(Oc1ccc(C(F)(F)F)cc1)c1ccccc1 (stereo not given)
inactive: [1] | [2] | [3] | [4] | [5] | [6]

O=C1N=C(O)CN1/N=C/c1ccc(-c2ccc([N+](=O)[O-])cc2)o1
not listed: [9] | [10]
inactive: all other assays above

CC(C)C(=O)c1c(C(C)C)nn2ccccc12
not listed: [10]
inactive: all other assays above

CSc1ccc2c(c1)C(N1CCN(C)CC1)Cc1ccccc1S2 (stereo not given)
inactive: [1] | [2] | [3] | [4] | [5]
active: [7] 31.6 µM | [8] 14.1 µM

CC1=C(CC(=O)O)c2cc(F)ccc2/C1=C\c1ccc(S(C)(=O)=O)cc1
not listed: [9] | [10]
inactive: all other assays above

CSc1ccc2c(c1)N(CCC1CCCCN1C)c1ccccc1S2 (stereo not given)
active: [7] 25.1 µM
not listed: [8] | [9] | [10]
inactive: all other assays above

Cc1cc(N)c2ccccc2[n+]1CCCCCCCCCC[n+]1c(C)cc(N)c2ccccc21
not listed: [7] | [8] | [10]
inactive: all other assays above

CC(C)(C)c1onc(OCP(=O)(O)O)c1CC(N)C(=O)O (stereo not given)
not listed: [9] | [10]
inactive: all other assays above

CNCCCC1c2ccccc2C=Cc2ccccc21
not listed: [8] | [9] | [10]
inactive: all other assays above

CN(C)CCC=C1c2ccccc2CCc2ccccc21
inactive: [1] | [2] | [3] | [4] | [5]

CC(CN(C)C)CN1c2ccccc2CCc2ccccc21 (stereo not given)
inactive: [1] | [2] | [3] | [4] | [5] | [6]

C=Cc1c(C)c2cc3[nH]c(cc4nc(cc5nc(cc1[nH]2)C(C)=C5CCC(=O)O)C(CCC(=O)O)=C4C)c(C)c3C=C
inactive and 50.1 µM (active): [6]
inactive: [1] | [2] | [4] | [5] | [8]
